Molecules are shown by their SMILES. Several values for one entry are separate records, joined by “and”; a condition that tells them apart may be missing. Equal values may be shown once. Out of some 73,000 compounds screened, about 1,800 (2.5%) were called active. Not shown: some 13% with an inconclusive outcome. Shown is part of a subset that was picked to be rich in actives. Entries that show only a call come without a potency. A number with no mark means an inactive call. The call rests on the fitted dose curve; in most records, active means well fitted activation curve with a large enough effect; inconclusive means small, poorly fitted or top-dose-only effect; inactive means no such curve, though single readings can be large or run the other way.
Potency means the concentration at half of the fitted maximal effect.

This experiment is described as follows: qHTS Assay for Agonists of the Thyroid Stimulating Hormone Receptor: Activators of Intracellular cAMP Concentrations in Parental HEK 293. Further: nearly all actives have a fitted effect of over 55% in size. The settings on record: parental HEK293 CNG cAMP sensor, membrane potential fluorescence; series mostly up to 57.1 µM. The text has this:
NIH Chemical Genomics Center [NCGC]
NIH Molecular Libraries Screening Centers Network [MLSCN]
PI Name: Dr. Marvin Gershengorn
This cell based assay utilized a cyclic nucleotide gated ion channel (CNG) as a biosensor for cAMP induction. HEK 293 cells stably expressing the modified CNG were purchased from BD biosciences (http://www.atto.com/products/actone/features_benefits.shtml) . Stimulation of cAMP production causes the CNG to open and subsequent membrane depolarization to occur. A fluorescent membrane potential dye (BD biosciences) was utilized to detect cAMP stimulation in cells.
The cells were maintained in DMEM medium (Invitrogen) containing 10 % FBS (Hyclone), 100 units/ml Penicillin, 100 ug/ml Streptomycin (Invitrogen), and 250 ug/ml Geneticin (Invitrogen) and 1 ug/ml Puromycin (Invitrogen) at 37C in 5% CO2. This assay was used as a counterscreen to "qHTS Assay for Agonists of the Thyroid Stimulating Hormone Receptor", to control for compounds signaling through endogenous receptors and other targets of HEK 293 cells.
NCGC Assay Protocol Summary:
High Throughput Screening. Freshly passaged cells were dispensed into 1536-well assay plates at 4 ul/well in DMEM containing phenol red (Invitrogen), 10% FCS (Hyclone), and 100 units/ml Penicillin, 100 ug/ml Streptomycin (Invitrogen) and incubated at 37 C with 5% CO2 for 20 to 36 hrs before the robotic screening. The screen was initiated by addition of 4 ul/well membrane potential dye containing 100 uM RO 20-1724 (Sigma Aldrich), followed by 60 min incubation at room temperature to allow for dye equilibration across the cell membrane. 23 nl/well compound or control was then added to the assay plates, which were incubated for additional 30 min before reading a Envision fluorescence plate reader (Perkin Elmer) in bottom-read mode for fluorescence intensity (emission at 590 nm).
Keywords: cAMP, CNG Ion Channel, quantitative high throughput screening, qHTS, HTS, probe identification, CNG, cAMP, cyclic nucleotide gated ion channel PubChem
For orientation: qHTS replaces the single test concentration by a dilution series.
For `O=C(Nc1ccccc1)N[C@H]1C[C@H](C(=O)O)Nc2cc(Cl)cc(Cl)c21`, the Potency entry is “inactive”.

In the case of `Cc1cc(NC(=O)CN2CCCCC2C)nc2c1c(=O)oc1ccccc12` (stereo not drawn), the Potency result was “inactive”.

For the molecule `O=C(Nc1c(-c2ccccc2)nc2c(Br)cc(Br)cn12)c1ccco1`, the Potency is 20 µM (active).

Regarding `CC1CCCCN1CC(=O)NCc1ccc2c(c1)OCO2` (stereo not drawn), the Potency entry is “inactive”.

Regarding `COc1cc(Cl)c(C)cc1NC(=O)CSc1nnc(-c2cccnc2)n1Cc1ccco1`, the Potency entry was “inactive”.

Take `Clc1ccccc1-c1cc(NCCN2CCOCC2)ncn1`: the Potency entry was “inactive”.

Consider `CN(C(=O)CSc1nnnn1-c1ccccc1)C1CCCCC1`, for which the Potency entry was “inactive”.

As to `CC(=O)OCC1OC(C#Cc2ccccc2Cl)C=CC1OC(C)=O` (stereo not drawn), the activation was -0.512% [at 11.4 µM].

For `Cn1cccc1C1(C(F)(F)F)NCCNC1=O` (stereo not drawn), the Potency entry is “inactive”.

In the case of `CC(C)C(c1nnnn1CCc1ccccc1)N1CCN(C(=O)c2ccco2)CC1` (stereo not drawn), the Potency result was “inactive”.

On to `c1ccc(-n2nnnc2N2CCOCC2)cc1`, for which the Potency entry is “inactive”.

For `C1CCC2OC2C1` (stereo not drawn), the Potency result is “inactive”.

In the case of `C[C@@H](C(=O)Nc1ccc2ccccc2c1)[C@@H]1C[C@@]1(C)[C@@H](NC(=O)c1cccnc1)c1ccccc1`, the Potency result was “inactive”.

`Cc1cc(C)n(-c2nc(SCC(=O)N3CCCC3)c3c4c(sc3n2)CCCC4)n1`: the Potency entry was “inactive”.

In the case of `C[C@@H]1O[C@@H](O[C@@H]2[C@@H](O)[C@H](OCCc3ccc(O)c(O)c3)O[C@H](CO[C@@H]3O[C@H](CO)[C@@H](O)[C@H](O)[C@H]3O)[C@H]2OC(=O)/C=C/c2ccc(O)c(O)c2)[C@H](O)[C@H](O)[C@H]1O`, the Potency result is “inactive”.

Turning to `COc1cccc(Cn2c(=O)c(C)nc3cnc(Oc4ccccc4)nc32)c1`, the Potency is 12.6 µM (active).

`CCc1cc(=O)oc2cc(OCC(=O)N3CCCc4ccccc43)ccc12`: the Potency result is “inactive”.

Turning to `CCOC(=O)N1CCN(C(=O)C2CCN(c3ncnc4c3sc3cccc(F)c34)CC2)CC1`, the Potency entry was “inactive”.

Consider `CCC[C@@H]1C[C@@]1(CCC)C(NC(=O)c1ccc(-c2ccccc2)cc1)c1cccc(Cl)c1` (stereo partly drawn), for which the Potency entry was “inactive”.

Regarding `O=NO`, the Potency result is “inactive”.

`COc1cccc([C@H]2Oc3ccc(OC)cc3/C(=N\OCC[C@@H]3C=C[C@H](OC(C)=O)[C@H](COC(C)=O)O3)[C@@H]2O)c1`: the activation was 1.81% [at 11.4 µM].

On to `CC(=O)N1CCN(c2ccc(NCc3ccc(C(C)C)cc3)cc2)CC1`, for which the Potency is 3.98 µM (active).

Consider `O=C(NCc1ccccc1)[C@H]1C[C@@H]1[C@H](NP(=O)(c1ccccc1)c1ccccc1)c1ccccc1`, for which the Potency entry is “inactive”.

For `CC(C)[C@H](CO)Nc1nc(Nc2cc(N)cc(Cl)c2)c2ncn(C(C)C)c2n1`, the Potency entry was “inactive”.

Consider `COC(=O)[C@@H](NC(=O)NCc1cccc(OC)c1)C(C)C`, for which the Potency entry was “inactive”.

As to `CN(C)CCCCNC(=O)c1ccc(Cc2nc3ccccc3[nH]2)cc1`, the Potency entry is “inactive”.

As to `CCC(C)(C)n1nnnc1C(c1cccs1)N1CCN(c2nc3ccccc3s2)CC1` (stereo not drawn), the Potency is 3.16 µM (active).

`CCOc1ccc2c(c1)cc(CN(C(=O)CC)C1CCCCC1)c1nnnn12`: the Potency is 20 µM (active).

Consider `CCOC(=O)N1CCN(C(=O)c2ccc(CN(c3ccc(C)c(C)c3)S(C)(=O)=O)cc2)CC1`, for which the Potency entry was “inactive”.

As to `COc1cccc(Cn2c(=O)c(-c3ccccc3)nc3cnc(OC)nc32)c1`, the Potency entry is “inactive”.

`O=C(Nc1nc(-c2ccc3c(c2)OCO3)cs1)c1ccncc1`: the Potency is 20 µM (active).

Take `COCCn1c(SCC(=O)Nc2cc(Cl)ccc2OC)nc2c(c1=O)SC(C)C2` (stereo not drawn): the Potency entry is “inactive”.

Turning to `Nc1nonc1C(=O)NCCc1ccccc1`, the Potency result is “inactive”.

With `Cc1ccccc1NC(=O)CNc1ccccc1N1CCCCC1`, the Potency entry was “inactive”.

For the molecule `CCCCOC(=O)NCN1C(=O)C2C3C=CC(C3)C2C1=O` (stereo not drawn), the Potency entry is “inactive”.

As for `CC(=O)N1[C@H](C)C=C[C@]1(Cc1ccccc1)C(=O)NCc1ccccn1`, the Potency result is “inactive”.

As for `CCC[C@@H]1C[C@@]1(CCC)[C@@H](NC(=O)c1ccccc1)c1ccc(C(=O)OC)cc1`, the Potency is 7.94 µM (active).

Regarding `O=C(CSc1nnc(-c2cccs2)n1Cc1ccco1)c1ccc2c(c1)OCO2`, the Potency was 31.6 µM (active).

For the molecule `COc1cccc(Cn2c(=O)c(-c3cc(F)cc(F)c3)nc3cnc(OC)nc32)c1`, the Potency result is “inactive”.

Consider `CC(C)CO`, for which the Potency entry is “inactive”.

For the molecule `Cc1ccccc1-c1nc(N(C)Cc2ccco2)c2ccccc2n1`, the Potency is 25.1 µM (active).

Consider `O=C(CC(Cc1ccccc1)C(=O)O)NCCc1ccc2c(c1)OCO2` (stereo not drawn), for which the Potency entry is “inactive”.

Consider `CO[C@@H]1COC(=O)C/C=C\[C@H](C)[C@@H](NS(=O)(=O)c2ccc(C)cc2)COC(=O)C/C=C\[C@@H]1C`, for which the activation was 2.07% [at 11.4 µM] and 4.9% [at 11.4 µM].

Consider `O=C(CCSc1ccccc1)NCCSc1ccccn1`, for which the Potency entry is “inactive”.

Take `CCOC(=O)NCc1ccc2c(c1)OCO2`: the Potency entry is “inactive”.

As for `CN1CCC2(CC1)NC(=O)NC2=O`, the Potency result is “inactive”.

Turning to `O=C(CC1N=C2c3ccccc3N=C(SCc3ccccc3Cl)N2C1=O)NCc1ccco1` (stereo not drawn), the Potency was 15.8 µM (active).

For the molecule `COCCNc1cc(-c2c(C)noc2C)ncn1`, the Potency result is “inactive”.

(Values after PubChem BioAssay AID938 (National Center for Advancing Translational Sciences (NCATS), 2007).)
